The nature of experiment [1]: A CellTox Green Cytotoxicity Assay to monitor cytotoxicity in HEK293 cells - 40 hour (AID 1224871). Note: nearly all actives have a fitted effect of over 45% in size. Note: potency is the fitted concentration of half-maximal effect. The procedure, abridged:
(§1)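 Real-time, in one plate: 600 HEK293 cells/well with dead-cell DNA dye, pinned compound after 5 h, 37 C incubation over 40 h; viable cells give no appreciable fluorescence.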

Experiment [2] in a line: qHTS RealTime-Glo MT Cell Viability Assay in HEK293 cells - 16 hour (AID 1224872). Note: top concentration of the series differs between compounds; nearly all actives have a fitted effect of over 50% in size. The procedure, abridged: (§2)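 HEK293 cells seeded with NanoLuc/prosubstrate reagent, rested 5 h at 37 C, then dosed and kept at 37 C up to 40 h. Nonlytic real-time luminescence from viable cells read at 0, 8, 16, 24, 32 and 40 h.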
A short description of experiment [3]: qHTS RealTime-Glo MT Cell Viability Assay in HepG2 cells - 8 hour (AID 1224873). Note: nearly all actives have a fitted effect of over 55% in size. An outline of the steps: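 Real-time viability: cells seeded at 600 per well together with NanoLuc and cell-permeant prosubstrate, compounds added after 5 h incubation. Luminescence tracked at 0, 8, 16, 24, 32 and 40 h of exposure.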
In general terms: In qHTS, concentration-response curves come from the screen itself.

Experiment [4] is described as follows: qHTS RealTime-Glo MT Cell Viability Assay in HEK293 cells - 40 hour (AID 1224874). Note: nearly all actives have a fitted effect of over 50% in size. The settings on record: RealTime-Glo luminescence; max response: hits give low values. An outline of the steps:
(§3)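 Kinetic, non-lysing viability readout. Seed HEK293 (600/well) with reagent, incubate 5 h at 37 C/5% CO2, pin 23 nL compound in DMSO, incubate at 37 C, read luminescence at 0, 8, 16, 24, 32, 40 h.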

A short description of experiment [5]: A CellTox Green Cytotoxicity Assay to monitor cytotoxicity in HEK293 cells - 24 hour (AID 1224875). Note: series mostly up to about 77 µM; nearly all actives have a fitted effect of over 45% in size. The procedure, abridged:
as §1

Experiment [6] in a line: A CellTox Green Cytotoxicity Assay to monitor cytotoxicity in HepG2 cells - 16 hour (AID 1224876). Note: nearly all actives have a fitted effect of over 45% in size. The procedure, abridged: (§4)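 Cytotoxicity was tracked as dead-cell DNA fluorescence in HepG2 cells treated with test compounds at 37 C; each time-point value comes from one kinetic series spanning 0, 8, 16, 24, 32 and 40 h.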
The nature of experiment [7]: qHTS RealTime-Glo MT Cell Viability Assay in HepG2 cells - 32 hour (AID 1224877). Note: nearly all actives have a fitted effect of over 55% in size. The procedure, abridged: (§5)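 HepG2 cells (600/well) were dispensed with RealTime-Glo reagents, incubated 5 h at 37 °C, then treated with compounds in DMSO for up to 40 h. Nonlytic NanoLuc luminescence reflecting viable cells was read at each stated time point.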
The nature of experiment [8]: A CellTox Green Cytotoxicity Assay to monitor cytotoxicity in HepG2 cells - 24 hour (AID 1224878). Note: nearly all actives have a fitted effect of over 45% in size. An outline of the steps: as §4
Experiment [9] in a line: A CellTox Green Cytotoxicity Assay to monitor cytotoxicity in HepG2 cells - 40 hour (AID 1224879). Note: nearly all actives have a fitted effect of over 40% in size. The procedure, abridged:
as §4

A short description of experiment [10]: qHTS RealTime-Glo MT Cell Viability Assay in HEK293 cells - 0 hour (AID 1224880). An outline of the steps:
as §3

The nature of experiment [11]: A CellTox Green Cytotoxicity Assay to monitor cytotoxicity in HEK293 cells - 32 hour (AID 1224881). Note: nearly all actives have a fitted effect of over 40% in size. An outline of the steps: as §1
A short description of experiment [12]: A CellTox Green Cytotoxicity Assay to monitor cytotoxicity in HepG2 cells - 0 hour (AID 1224882). Note: nearly all actives have a fitted effect of over 35% in size. The procedure, abridged:
as §4

Experiment [13] can be described thus: A CellTox Green Cytotoxicity Assay to monitor cytotoxicity in HEK293 cells - 8 hour (AID 1224884). Note: nearly all actives have a fitted effect of over 35% in size. An outline of the steps: as §1
Experiment [14] is described as follows: qHTS RealTime-Glo MT Cell Viability Assay in HepG2 cells - 16 hour (AID 1224885). Note: nearly all actives have a fitted effect of over 50% in size. An outline of the steps:
as §5

A short description of experiment [15]: qHTS RealTime-Glo MT Cell Viability Assay in HEK293 cells - 24 hour (AID 1224886). Note: top concentration of the series differs between compounds; nearly all actives have a fitted effect of over 50% in size. The procedure, abridged:
as §2

Experiment [16] can be described thus: A CellTox Green Cytotoxicity Assay to monitor cytotoxicity in HEK293 cells - 16 hour (AID 1224888). Note: nearly all actives have a fitted effect of over 35% in size. The procedure, abridged:
as §1

The nature of experiment [17]: qHTS RealTime-Glo MT Cell Viability Assay in HepG2 cells - 0 hour (AID 1224889). Note: nearly all actives have a fitted effect of over 50% in size. The procedure, abridged: as §5
Experiment [18] in a line: A CellTox Green Cytotoxicity Assay to monitor cytotoxicity in HepG2 cells - 8 hour (AID 1224890). Note: nearly all actives have a fitted effect of over 45% in size. An outline of the steps:
as §4

The nature of experiment [19]: A CellTox Green Cytotoxicity Assay to monitor cytotoxicity in HepG2 cells - 32 hour (AID 1224883). Note: nearly all actives have a fitted effect of over 50% in size. The procedure, abridged: as §4
Experiment [20] can be described thus: qHTS RealTime-Glo MT Cell Viability Assay in HEK293 cells - 8 hour (AID 1224887). An outline of the steps: as §3

Unmarked numbers belong to inactive results. Results filed as inconclusive are left out. Activity calls are given as the source filed them. Calls come from the whole dose curve; as a rule, active = well fitted curve in the direction sought with a large enough effect in the repeat runs; inconclusive = weak or mixed curves; inactive = no such curve, though single readings can be large; an effect the other way counts as inactive or inconclusive.
% is set by controls: 0 for no effect and ±100 for the full control effect.

As to `O=P(O)(OCc1ccccc1)OCc1ccccc1`, the Potency entry in [1], in experiment [2], in experiment [3], in [5], in [6] and in experiment [7] was “inactive” each time. Besides, the Potency entry in experiment [8], in experiment [9], in experiment [10], in [11], in [12] and in [13] was “inactive” in each case. Moreover, the Potency entry in [14], in experiment [15], in experiment [16], in experiment [17] and in experiment [18] was “inactive” each time. For the same molecule, in experiment [4], the max response was 2.99%.

Consider `O=C(CS)Nc1ccccc1`, for which the Potency entry in experiment [1], in [2], in experiment [3], in experiment [5], in [6] and in [7] was “inactive” each time. Also, the Potency result in [8], in experiment [9], in [10], in experiment [11], in experiment [12] and in [19] was “inactive” in each case. The Potency entry in experiment [13], in [14], in experiment [15], in [20], in [16] and in experiment [17] was “inactive” each time. Also, the Potency result in [18] was “inactive”.

Regarding `O=C(O)CC(=O)C(=O)O`, the Potency result in experiment [1], in experiment [2], in experiment [3], in [5], in experiment [6] and in [7] was “inactive” each time. Also, the Potency result in experiment [8], in experiment [9], in experiment [11], in [12], in [19] and in experiment [13] was “inactive” throughout. Moreover, the Potency result in experiment [14], in experiment [15], in [20], in experiment [16], in experiment [17] and in experiment [18] was “inactive” each time. For the same molecule, the max response in experiment [4] is -2.18%.

As to `CCCCCCCC#N`, the Potency result in experiment [1], in experiment [2], in [3], in [5], in experiment [6] and in [7] was “inactive” each time. The Potency result in experiment [8], in experiment [9], in [11], in experiment [12], in experiment [19] and in experiment [13] was “inactive” in each case. The Potency entry in [14], in [15], in [20], in [16] and in experiment [17] was “inactive” each time. Further, the max response in experiment [4] is -4.16%.

As to `COC(C)(C)CCO`, the Potency entry in experiment [1], in [2], in experiment [3], in [5], in [6] and in experiment [7] was “inactive” in each case. The Potency result in experiment [8], in experiment [9], in experiment [11], in experiment [12], in experiment [19] and in experiment [13] was “inactive” in each case. Further, the Potency result in [14], in experiment [15], in [20], in experiment [16], in [17] and in experiment [18] was “inactive” each time. Also, in experiment [4], the max response was 1.17%.

As for `CC(CSC(=O)c1ccccc1)C(=O)N1C[C@@H](Sc2ccccc2)C[C@H]1C(=O)O` (some centres not stated), the cytotoxicity increase in [1] was 1.14% [at 15.8 µM]; in [6], -2.05% [at 15.8 µM]; in experiment [9], -0.523% [at 15.8 µM]; in experiment [11] it was 1.09% [at 15.8 µM]; in [19] it was -3.06% [at 15.8 µM]; in experiment [13], 0.0018% [at 15.8 µM]. Also, the activity change, negative = cytotoxicity in [2] was -4.93% [at 15.8 µM]; in experiment [10] it was -6.47% [at 15.8 µM]; in [15], -5.81% [at 15.8 µM]; in experiment [20], -4.84% [at 15.8 µM]; in [17], -0.48% [at 15.8 µM]. The viability change, negative = cytotoxic in [3] is 1.39% [at 15.8 µM]. Also, the activity change in [5] was 3.46% [at 15.8 µM, hits give high values]; in [16], -0.144% [at 15.8 µM, hits give high values]. In addition, the activity change, negative = cytotoxic in experiment [7] was 4.17% [at 15.8 µM]; in experiment [14] it was 2.9% [at 15.8 µM]. Besides, the cytotoxicity in [8] was -1.93% [at 15.8 µM]; in [12] it was 5.13% [at 15.8 µM].

For `CC(=O)[O][Al][O]C(C)=O`, the Potency entry in experiment [1], in [2], in experiment [3], in experiment [5], in experiment [6] and in [7] was “inactive” throughout. The Potency entry in experiment [8], in experiment [9], in [10], in experiment [11], in experiment [19] and in [13] was “inactive” throughout. Further, the Potency result in experiment [14], in experiment [15], in [20], in [16] and in [17] was “inactive” in each case. Besides, in [4], the max response is 6.93%.

With `O=C1CCCCCCCCCCCC(=O)OCCO1`, in experiment [1], the Potency was 54.9 µM (active). Further, the Potency entry in experiment [2], in experiment [3], in experiment [5], in experiment [6], in experiment [7] and in experiment [10] was “inactive” throughout. In addition, the Potency entry in experiment [12], in [13], in experiment [14], in experiment [15], in experiment [20] and in experiment [16] was “inactive” throughout. Besides, the Potency entry in experiment [17] and in [18] was “inactive” in each case. The max response in experiment [4] is -16%.

Consider `c1ccc(CNCCNCc2ccccc2)cc1`, for which the Potency result in experiment [1], in experiment [2], in experiment [3], in experiment [5], in experiment [6] and in experiment [7] was “inactive” throughout. The Potency entry in experiment [8], in experiment [9], in experiment [10], in experiment [11], in experiment [12] and in experiment [19] was “inactive” in each case. Besides, the Potency entry in [13], in [14], in [15], in experiment [20], in experiment [16] and in experiment [17] was “inactive” in each case.

With `C1CCCNCCC1`, the Potency entry in [1], in experiment [2], in experiment [3], in [5], in experiment [6] and in experiment [7] was “inactive” in each case. In addition, the Potency result in [8], in [9], in experiment [11], in experiment [19], in experiment [13] and in experiment [14] was “inactive” in each case. The Potency entry in [15], in experiment [20], in [16], in [17] and in experiment [18] was “inactive” each time. Further, the max response in experiment [4] is -5.84%.

For `O=[N+]([O-])c1ccc(NCCO)c(OCCO)c1`, the Potency entry in experiment [1], in [2], in [3], in [5], in experiment [6] and in [7] was “inactive” in each case. Also, the Potency entry in [8], in experiment [9], in experiment [10], in [11], in [12] and in [19] was “inactive” in each case. For the same molecule, the Potency result in [13], in [14], in [15], in experiment [20], in experiment [16] and in experiment [17] was “inactive” in each case. In experiment [18], the Potency result was “inactive”.

As to `CCOC(=O)C1=C[C@]2(CC)CCCN3CCc4c(n1c1ccccc41)[C@@H]32`, the Potency result in [1], in experiment [2], in experiment [3], in [5], in experiment [7] and in experiment [10] was “inactive” throughout. Further, the Potency entry in [11], in experiment [12], in [13], in [14], in experiment [15] and in experiment [20] was “inactive” in each case. Moreover, the Potency entry in [16] and in experiment [17] was “inactive” each time. The max response in [4] is -21.2%.

On to `CCCn1cnc2c1c(=O)n(CCCCC(C)=O)c(=O)n2C`, for which the Potency entry in experiment [1], in experiment [2], in experiment [3], in [5], in [6] and in experiment [7] was “inactive” each time. For the same molecule, the Potency entry in [8], in experiment [9], in experiment [10], in experiment [11], in experiment [12] and in experiment [19] was “inactive” each time. Also, the Potency result in [13], in experiment [14], in experiment [15], in experiment [20], in experiment [16] and in experiment [17] was “inactive” throughout.

`NCCCN1CCOCC1`: the Potency entry in experiment [1], in experiment [2], in [3], in experiment [5], in experiment [6] and in experiment [7] was “inactive” each time. The Potency entry in experiment [8], in experiment [9], in [10], in experiment [11], in [19] and in [13] was “inactive” throughout. The Potency result in experiment [14], in experiment [15], in experiment [20], in experiment [16], in experiment [17] and in [18] was “inactive” each time. For the same molecule, the max response in experiment [4] is -9.34%.

The values are drawn from PubChem BioAssay (Tox21).
